Source: PubChem BioAssay (Tox21)
Several values for one entry are separate records, joined by “and”; a condition that tells them apart may be missing. Equal entries are not always repeated. Results filed as inconclusive are left out. Some compounds were tested as several samples or in several runs, with calls that do not always agree. Activity calls are given as the source filed them. The call rests on the fitted dose curve; in most records, active means well fitted cell-killing curve with a large enough effect in the repeat runs; inconclusive means weak or mixed curves, or effect the other way; inactive means no such curve, though single readings can be large or run the other way.

Assay: qHTS assay to identify aromatase inhibitors - cell viability counter screen (AID 743084);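 further: cells stimulated with testosterone during compound exposure; nearly all actives have a fitted effect of over 55% in size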
Settings: MCF-7 aro ERE viability, CellTiter-Fluor, 24 h; series mostly up to 70.3 µM; activity change, negative = cytotoxicity: at the top concentration
On the % scale 0 is the no-effect control and ±100 the full control effect; potency means the concentration at half of the fitted maximal effect.

SMILES | activity change, negative = cytotoxicity | Potency
CC1(C)[C@H](C(=O)O[C@H](C#N)c2cccc(Oc3ccccc3)c2)[C@@H]1C=C(Br)Br | 13.2% [at 95 µM] (inactive) | –
CCCN(CCC)C(=O)Cc1c(-c2ccc(Cl)cc2)nc2ccc(Cl)cn12 | -2.13% (inactive) | –
Cc1ncc(C[n+]2csc(CCO)c2C)c(N)n1 | -2.5% (inactive) | –
C[C@H](N)[C@H](O)c1ccc(O)c(O)c1 | -0.731% (inactive) | –
CN1C[C@H](C(=O)N[C@]2(C)O[C@@]3(O)[C@@H]4CCCN4C(=O)[C@H](Cc4ccccc4)N3C2=O)C=C2c3cccc4[nH]cc(c34)C[C@H]21 | -19.4% [at 32.5 µM] (inactive) | –
CC(C)(C)CC(C)(C)c1ccc(O)cc1 | – | inactive and 30.6 µM (active)
COc1ccc(C(=O)c2c(C)n(CCN3CCOCC3)c3ccccc23)cc1 | -11.7% (inactive) | –
O=C(O)COc1cc(Cl)c(Cl)cc1Cl | – | inactive
O=C(O)C(O)C(O)C(=O)O (stereo not given) | 6.56% (inactive) | –
COC(=O)Cc1ccccc1 | 4.74% (inactive) | –
CCOP(=O)(SC(C)CC)N1CCSC1=O (stereo not given) | 3.92% (inactive) | –
C=CCN1C[C@H](C)N([C@H](c2ccc(C(=O)N(CC)CC)cc2)c2cccc(OC)c2)C[C@H]1C | 0.743% (inactive) | –
O=C(O)c1cc(I)cc(I)c1I | 13% [at 95 µM] (inactive) | –
CC(C)CCCCCCCOC(=O)c1ccccc1C(=O)OCCCCCCCC(C)C | 13.3% (inactive) | –
CCC1(CCC(C)C)C(=O)NC(=O)NC1=O | -4.61% (inactive) | –
O=C(NC(=O)c1cc(F)c(F)cc1Cl)Nc1cc(F)ccc1N1CCC(C(=O)O)CC1 | 13% (inactive) | –
NC(=S)c1c(Cl)cccc1Cl | 8% (inactive) | –
C[CH2][Hg][S]c1ccccc1C(=O)O | – | 5.96 µM (active) and 1.09 µM (active)

SMILES | activity change, negative = cytotoxicity | Potency
CC1(C)CC(=O)CC(C)(C)N1[O] | 11.3% (inactive) | –
[Cl-].[Cl-].[Hg+2] | – | 10.6 µM (active) and 1.08 µM (active) and 12.2 µM (active)
CN1CC[C@]23c4c5ccc(O)c4O[C@H]2[C@@H](O)C=C[C@H]3[C@H]1C5 | -0.49% (inactive) | –
CC(C)[C@@H](C(=O)O[C@@H](C#N)c1cccc(Oc2ccccc2)c1)c1ccc(Cl)cc1 | 11.8% [at 95 µM] (inactive) | –
C[C@H]1[C@@H]2Cc3ccc(O)cc3[C@@]1(C)CCN2C | 7.17% [at 260 µM] (inactive) | –
CCCCCCCCCCCCN=C(N)N | -14.3% [at 3.79 µM] (inactive) | –
O=C1c2ccccc2C(=O)N1SC(Cl)(Cl)Cl | – | 1.22 µM (active)
O=C1NC(=O)C(=O)C(=O)N1 | 5.1% [at 95 µM] (inactive) | –
CCCCCCCCn1sccc1=O | – | 12.2 µM (active) and 40.4 µM (active)
COC1=CC(=O)O[C@@H](/C=C/c2ccc3c(c2)OCO3)C1 | 22.8% (inactive) | –
CCC1(C2=NCCN2)Cc2ccccc2O1 (stereo not given) | 0.824% (inactive) | –
CC(Oc1cc(Cl)c(Cl)cc1Cl)C(=O)O (stereo not given) | 5.6% (inactive) | –
C[C@]12CC[C@H]3[C@@H](CCC4=CC(=O)CC[C@@H]43)[C@@H]1CC[C@@H]2OC(=O)CCc1ccccc1 | 8.48% (inactive) | –
CNC(=O)Oc1cccc(N=CN(C)C)c1 | 0.836% (inactive) | –
NCCc1cc(O)c(O)cc1O | -19.5% (inactive) | –
CN(C)C(=O)Nc1cccc(OC(=O)NC(C)(C)C)c1 | 0.656% (inactive) | –
O=C(O)C(F)(F)C(F)(F)C(F)(F)C(F)(F)C(F)(F)C(F)(F)C(F)(F)C(F)(F)F | -1.72% (inactive) | –
